High-throughput results (PubChem BioAssay)
RGS8-Gao: modulates binding of RGS8 to human Galphao; AID 1423; response (percent of control binding), % at 10 µM; multiplexed bead flow cytometry; actives lie on both sides; 220,000 compounds, 0.34% hits; P09471; in the data active = response below about 60% or above about 140%; inactive = in between;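 note: Galphao activated as the GDP aluminium fluoride complex binding bead-coupled RGS8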
GSH bead fluor: compound fluoresces at 488/530 nm on GSH beads; GSH beads flow cytometry, compound fluorescence 488/530 nm; active compounds read high; fluorescence (KMESF) at 10 µM; 190,000 compounds, 0.25% hits; AID 1776; in the data active = fluorescence above about 89;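 note: glutathione beads carrying GST-tagged Bcl family fusion proteins plus one bare bead set; values are compound well signal with DMSO vehicle wells as background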
Avidin bead fluor: avidin bead compound fluorescence profile | 220,000 compounds, 0.38% hits | Avidin beads, compound fluorescence 488/530 nm, flow cytometry; active compounds read high | fluorescence (KMESF) at 10 µM; in the data active = fluorescence above about 47
RGS16-Gao HTS: regulators of human RGS16-Galphao interaction. binding response (% of control), % at 10 µM. O15492+P09471. 220,000 compounds, 0.38% hits. bead-based flow cytometry RGS16-Galphao binding, fluorescence; actives lie on both sides;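 note: Galphao activated by GDP with aluminum fluoride before binding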
Target sequence (O15492 whole entry, looked up): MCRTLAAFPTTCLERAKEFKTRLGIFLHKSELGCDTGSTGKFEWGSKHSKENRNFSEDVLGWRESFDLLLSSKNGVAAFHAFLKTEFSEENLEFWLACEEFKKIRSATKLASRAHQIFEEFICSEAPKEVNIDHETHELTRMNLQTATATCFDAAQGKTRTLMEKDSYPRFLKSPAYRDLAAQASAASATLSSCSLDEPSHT
Target sequence (P09471 whole entry, looked up): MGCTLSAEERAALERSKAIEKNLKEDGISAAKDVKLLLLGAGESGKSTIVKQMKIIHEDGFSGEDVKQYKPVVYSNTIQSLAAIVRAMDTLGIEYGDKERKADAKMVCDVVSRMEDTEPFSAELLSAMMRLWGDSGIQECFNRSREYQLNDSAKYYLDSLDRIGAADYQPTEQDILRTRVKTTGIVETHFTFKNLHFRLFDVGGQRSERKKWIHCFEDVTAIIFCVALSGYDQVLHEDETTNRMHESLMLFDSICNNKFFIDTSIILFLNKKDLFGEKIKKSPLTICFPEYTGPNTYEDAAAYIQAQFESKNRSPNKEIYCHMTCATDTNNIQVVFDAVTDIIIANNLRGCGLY
RGS7-Gao: modulates binding of RGS7 to human Galphao | binding response (% of control), % at 10 µM | P09471 | Multiplexed bead flow cytometry; actives lie on both sides | 220,000 compounds, 0.35% hits; in the data active = binding response below about 49% or above about 150%;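 note: fluorescent Galphao held in activated GDP-AlF4 state binding bead-coupled RGS7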
RGS4-Gao reg: modulates binding of RGS4 to human Galphao | Multiplexed bead flow cytometry; actives lie on both sides | binding response (% of control), % at 10 µM | 220,000 compounds, 0.33% hits | AID 1415; in the data active = binding response below about 49% or above about 150%; inactive = in between;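 note: fluorescent Galphao activated with aluminum fluoride binding bead-coupled RGS4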
RGS4-Gao HTS: modulates binding between human RGS4 and Galphao. 1,600 compounds, 99% hits. RGS4–Galpha-o binding response, % at 10 µM. AID 1504. multiplexed bead flow cytometry, RGS–Galpha-o binding. shares compounds with RGS16-Gao HTS;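 note: fluorescently labeled Galpha-o bound to GDP with aluminium fluoride binding biotinylated RGS beads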
Biotin-avidin: biotin-avidin bead binding disruption counter-screen; inhibition, % at 10 µM; 1,700 tested, under 10 active; shares compounds with RGS16-Gao HTS; streptavidin beads, fluorescein-biotin binding, flow cytometry;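 active = inhibition above 50%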;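 note: median green fluorescence of gated singlet beads compared with DMSO control wells; 0% = DMSO wells and 100% = complete loss of bead fluorescence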
RGS8-Gao confirm: confirmation of regulators of human RGS8-Galphao interaction. shares compounds with RGS16-Gao HTS. bead-based flow cytometry RGS8-Galphao binding, fluorescence; actives lie on both sides. binding response (% of control), % at 10 µM. 1,700 compounds, 3% hits. AID 1836; in the data active = binding response below about 72% or above about 130%; inactive = in between;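 note: Galphao activated as GDP AlF4 complex before binding bead RGS8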
RGS7-Gao single: RGS7-Galphao interaction regulation, single point confirmation; AID 1837; bead-based flow cytometry RGS7-Galphao binding; actives lie on both sides; shares compounds with RGS16-Gao HTS; response (percent of control binding), % at 10 µM; 1,700 compounds, 7.8% hits; in the data active = response below about 75% or above about 130%; inactive = in between;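 note: fluorescent Galphao activated with GDP and aluminum fluoride binding bead-coupled RGS7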
RGS16-Gao single: RGS16-Galphao interaction regulation, single point confirmation. shares compounds with RGS16-Gao HTS. bead-based flow cytometry, RGS16-Galphao binding; actives lie on both sides. response (% of control binding), % at 10 µM. 1,700 compounds, 4% hits; in the data active = response below about 74% or above about 130%; inactive = in between;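 note: Galphao activated as the GDP aluminium fluoride complex binding bead-coupled RGS16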
RGS4-Gao single: confirmation of regulators of human RGS4-Galphao interaction. shares compounds with RGS16-Gao HTS. RGS4-Galphao binding, multiplexed bead flow cytometry; actives lie on both sides. binding response (% of control), % at 10 µM. 1,700 compounds, 4% hits; in the data active = binding response below about 74% or above about 130%; inactive = in between
RGS19-Gao conf: confirmation of regulators of human RGS19-Galphao interaction. shares compounds with RGS16-Gao HTS. bead-based flow cytometry RGS19-Galphao binding; actives lie on both sides. response (percent of control binding), % at 10 µM. 1,700 compounds, 5% hits. AID 1841; in the data active = response below about 50% or above about 160%; inactive = in between;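 note: 100% = no compound control and 0% = blank background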
Starred values were filed as active, the others as inactive; ? = inconclusive; · = no result shown; [ ] = dose if it differs, or a comment. Rows were chosen to be rich in hits. Some 1.2% of all compounds tested hit in one or more screens of this group. Unless noted, the rule behind the calls is not given here.

SMILES | RGS8-Gao | GSH bead fluor | Avidin bead fluor | RGS16-Gao HTS | RGS7-Gao | RGS4-Gao reg | RGS4-Gao HTS | Biotin-avidin | RGS8-Gao confirm | RGS7-Gao single | RGS16-Gao single | RGS4-Gao single | RGS19-Gao conf
COc1ccccc1/C=C\C=N\n1c(-c2ccc(Cl)cc2)n[nH]c1=S | 58* | 13 | 2 | 7.8* | 93 | 88 | 88* | -2 | 92 | 75* | 82 | 82 | 51
CN(C)C(=S)Nc1ccc2c(c1)OCCO2 | 69 | · | 4 | 46 | ? | 40* | · | 0 | 100 | 97 | 101 | 101 | 112
CCN(CC)S(=O)(=O)c1cccc(-c2nnc(SCC(=O)NC)n2CCc2ccccc2)c1 | 100 | 26 | 161* | 111 | 246*[activator] | 128 | 128* | 1 | 101 | 105 | 103 | 102 | 114
CCOc1cccc2cc(-c3nnc(NCc4ccc5c(c4)OCO5)s3)c(=O)oc12 | · | 9 | · | · | · | · | · | -1 | 105 | 105 | 120 | 107 | 167*[activator]
COc1cccc(NC(=O)c2ccccc2-c2nc(-c3ccc(F)cc3)no2)c1 | · | 33 | · | · | · | · | · | 0 | 100 | 97 | 103 | 102 | 98
Cc1ccc(Nc2c(-c3ccc(N(C)C)cc3)nc3ncccn23)cc1 | 97 | · | 14 | 92 | ? | 96 | · | · | · | · | · | · | ·
COC1CCN(C(=O)CC2C(=O)NCCN2CC(C)(C)C)CC1 (stereo unspecified) | 17* | 13 | 0 | 5.7* | 2.1* | 10* | · | 3 | 105 | 98 | 107 | 99 | 110
CC(OC(=O)c1cc2sccc2n1C)C(=O)NCC1CCCO1 (stereo unspecified) | 101 | 13 | 12 | 102 | 101 | 97 | · | · | · | · | · | · | ·
c1ccc(-c2nccnc2-c2ccccc2)cc1 | 104 | · | 9 | 108 | ? | 103 | · | · | · | · | · | · | ·
CC(C)CCN1CCC(N)=NC1=O | 110 | 35 | 26 | 191*[activator] | 217*[activator] | 234*[activator] | · | -2 | 115 | 104 | 116 | 107 | 86
COc1ccc(OC)c(C2=NOC(C(=O)Nc3cccc(C(C)=O)c3)C2)c1 (stereo unspecified) | 99 | 51 | 413* | 118 | 303*[activator] | 157*[activator] | · | 3 | 93 | 88 | 91 | 93 | 93
Cc1cc(C)cc(N(CC(=O)NCCSCc2ccccc2)S(C)(=O)=O)c1 | 104 | 10 | 77* | 108 | 180*[activator] | 119 | 119* | 0 | 100 | 47* | 82 | 60* | 48*
O=C(NC1CCCCC1)c1ccc(N2CCCC2=O)cc1 | 131 | 15 | 19 | 211*[activator] | 120 | 108 | 108* | · | · | · | · | · | ·
COc1ccc(C(=O)Nc2cc(C(C)=O)c(C)oc2=O)cc1 | 101 | 15 | 9 | 101 | ? | 100 | · | · | · | · | · | · | ·
CCC(Cc1ccccc1)NC(=O)C1=C(C)C(=O)OC12CCC(C)CC2 (stereo unspecified) | 56* | 13 | 3 | 50 | 32* | 59 | 59* | -2 | 90 | 76 | 87 | 83 | 76
